Compound activity (PubChem)
NR5A2 inv ag: NR5A2 inverse agonism in reporter assay; inhibition, % at 3.6 µM; O00482; HEK293T StAR-luciferase reporter, LRH-1 transfected, 24 h; 0.13% of 360,000 active;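 active means inhibition above the mean inhibition of all tested compounds plus 3 SD, cut at about 73% in these data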;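 further: 0% = DMSO wells and 100% = reporter-only cells lacking LRH-1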
SRC2 inh: human SRC2 (NCOA2) inhibition; Q15596; HEK293 GAL4-SRC2 luciferase reporter, luminescence; inhibition, % at 9 µM; 0.17% of 370,000 active; AID 651957;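 active means inhibition above the mean inhibition of all tested compounds plus 3 SD, set per campaign, cut at about 52% in these data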;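 further: 0% = DMSO treated cells and 100% = cells given Gossypol at 36 µM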
NCOA3 inh: inhibitors of human steroid receptor coactivator 3 (SRC3); Q9Y6Q9; HEK293 GAL4-SRC3 luciferase reporter, luminescence; inhibition, % at 3.6 µM; 0.17% of 360,000 active;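 active means inhibition above a per-campaign cutoff, the mean of all compounds plus 3 SD, cut at about 60% in these data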;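 further: 0% = DMSO-treated cells and 100% = gossypol-treated cells at 36 µM; higher means less SRC3-driven luciferase light from the GAL4 reporter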
NR2F2 inh: NR2F2 (human) inhibition, primary screen. 0.7% of 370,000 active. HEK293T NGFI-A luciferase reporter, luminescence. AID 686940. P24468. inhibition, % at 8.6 µM;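 active means inhibition above a per-plate cutoff, mean inhibition of test wells between control levels plus 3 SD, cut at about 38% in these data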;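 further: cells cotransfected with COUP-TFII expression vector driving the NGFI-A reporter; 0% = median of COUP-TF2 test wells and 100% = reporter-only cells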
Gli-Sufu block: antagonists of Gli-Sufu signaling; Sufu-KO-LIGHT fibroblasts, Gli luciferase reporter luminescence; inhibition, % at 5 µM; 0.74% of 340,000 active; AID 588413;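 active means inhibition above about 55%, limit read from the data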;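 further: 0% = DMSO-treated cells and 100% = wells with medium but no cells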
SRC1 inh: human NCOA1 inhibition; Q15788; HEK293 GAL4-SRC1 luciferase reporter, luminescence; inhibition, % at 3.6 µM; 0.12% of 360,000 active; AID 588354;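 active means inhibition above the campaign mean plus 3 SD, with each screening campaign given its own cutoff, cut at about 60% in these data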;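 further: 0% = DMSO treated cells and 100% = gossypol at 36 µM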
Gli-Sufu confirm: confirmation of Gli-SUFU pathway antagonists | shares compounds with Gli-Sufu block | Sufu-KO-LIGHT cells, Gli luciferase reporter, luminescence | inhibition, % at 5 µM | 40% of 2,500 active | AID 602428;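 active means mean inhibition at 5 µM reaching about 45%, limit read from the data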;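 further: plate controls were DMSO-treated cells for no effect and wells lacking cells for full effect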
Gli cytotox: cytotoxicity counter-screen for Gli-SUFU antagonists; shares compounds with Gli-Sufu block; Sufu-KO-LIGHT cells cytotoxicity, ATP luminescence; cytotoxicity, % at 5 µM; 32% of 2,500 active; AID 651994;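 active means mean cytotoxicity at 5 µM above about 25%, limit read from the data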;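 further: cells exposed to compound overnight for roughly 16 to 18 hours; plate controls were DMSO wells with cells for no effect and medium without cells for full effect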
Wnt3a counter: inhibits Wnt3a reporter, counter-screen for Gli-SUFU antagonists; Wnt-LIGHT cells, Wnt3a-driven luciferase reporter, luminescence; shares compounds with Gli-Sufu block; inhibition, % at 6.25 µM; 20% of 2,500 active; AID 651995;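 active means mean inhibition above about 25%, limit read from the data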
Numbers without * were called inactive; . = no result given. An excerpt weighted towards active compounds, which were near 1.2% of everything screened.

SMILES	NR5A2 inv ag	SRC2 inh	NCOA3 inh	NR2F2 inh	Gli-Sufu block	SRC1 inh	Gli-Sufu confirm	Gli cytotox	Wnt3a counter
COC(=O)CNC(=O)CNC(=O)c1nn(-c2ccc(OC)c(OC)c2)c(=O)c2ccccc12	-2	-24	-10	6	52	10	10	-4	10
CCOc1ccccc1NS(=O)(=O)c1ccc(-c2cnc(C3CC3)o2)cc1	24	15	16	-62	55*	-14	59*	56*	-12
COC(=O)c1cc2ccsc2n1Cc1nc(-c2ccc(OC)cc2)oc1C	0	5	4	-10	6	5	.	.	.
COC(=O)[C@]12C[C@H](CC(=O)NCc3cccc(C(F)(F)F)c3)C(=O)N(Cc3cccc4ccccc34)C1=C[C@H](C1CCCC1)O[C@@H]2C	.	19	.	4	.	.	.	.	.
O=C(Nc1ccccc1C(F)(F)F)O[C@@H]1CC[C@@]23CCCN2C(=O)CCC[C@H]3C1	.	.	.	-21	.	.	.	.	.
Cc1ccc(C)c(Oc2cc(NC(=O)CCCn3nc(C)c([N+](=O)[O-])c3C)cc([N+](=O)[O-])c2)c1	2	-4	19	-3	50	6	17	12	-20
CN1CCCN(C(=O)C2CCC(C(=O)N3CCCN(C)CC3)CC2)CC1 (stereo not drawn)	10	31	15	3	50	8	8	-11	13
C/C(=N\NC(=O)C(c1ccccc1)c1ccccc1)c1ccccn1	2	-100	28	12	89*	16	56*	31*	37*
Cc1cccc(NS(=O)(=O)c2ccc(NS(=O)(=O)c3cccs3)cc2)c1	7	1	-31	-8	.	-2	.	.	.
O=C(NCCc1ccccc1)C1CCC(CNS(=O)(=O)c2ccccc2)CC1 (stereo not drawn)	-13	-6	4	-6	50	-23	10	-7	-18
CCOC(=O)[C@@]12CCCC3=C1N(CCC3)C(=O)[C@H]2CC(=O)NCc1ccc(OC)c(OC)c1	.	-8	.	-6	.	.	.	.	.
CC(C)(C)c1ccc(Cn2cnc(-c3ccc([N+](=O)[O-])cc3)c2)cc1	-64	-57	-44	-2	-20	-49	.	.	.
COC(=O)[C@H](N[C@H](/C=C/c1ccccc1)[C@@H](O)Cc1ccccc1)c1ccccc1	.	9	.	-7	.	.	.	.	.
O=C(O)c1ccc(N/N=C/c2ccc(OC(=O)c3ccccc3Cl)cc2)cc1	-65	1	-14	21	61*	-32	64*	7	79*
CC1(c2ccc3ccccc3c2)NC(=O)N(CC(=O)N2CCN(Cc3ccc(C#N)cc3)CC2)C1=O (stereo not drawn)	57	.	25	.	68*	22	71*	21	32*
Cc1ccc(NC(=O)CSc2n[nH]c(-c3ccco3)n2)c(C)c1	27	5	-3	-1	57*	12	21	-3	-18
O=C(NCCS(=O)(=O)NCCc1ccccc1)c1ccc2c(c1)OCO2	-87	-53	-46	-25	-85	-80	.	.	.
O=C(CN1CCOCC1)NCc1cc([N+](=O)[O-])ccc1O	11	-3	12	10	55*	-36	22	0	-3
CC1Cc2cc(S(=O)(=O)N3CCN(c4ccc(Cl)cc4)CC3)ccc2N1C(=O)C1CC1 (stereo not drawn)	2	5	1	-8	-11	22	.	.	.
CCn1ncc(C2=NOC(C(=O)Nc3ccc(C)cc3)C2)c1C (stereo not drawn)	18	19	2	13	6	11	.	.	.
COc1ccc2c(c1)C(C)=CC(C)(C)N2S(=O)(=O)c1ccc(Br)cc1	24	8	19	-68	59*	8	58*	58*	18
CN(C)CCCNc1nc(-c2ccc(Cl)cc2)nc2ccccc12	6	-15	-3	11	69*	-11	35	27*	-73
CC(=O)N1c2ccc(S(=O)(=O)N3CCC(C(=O)N4CCCCC4)CC3)cc2CC1C (stereo not drawn)	12	3	26	12	55	-24	49*	24	-5
O=C(CN1C(=O)c2ccccc2S1(=O)=O)NCc1ccccc1Cl	-17	-4	-26	-1	3	-4	.	.	.
